Tests used:
[1] = tested on: CHO; test: % viability of CHO cells (MTT); higher = less toxic; conditions: 48 h
Procedure, shortened: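 CHO cells were seeded at 10^6 cells/well in 200 µL and left overnight to attach. The medium was then replaced with fresh medium containing compound at 2 or 20 µM for 48 h. Survival was read colorimetrically with the tetrazolium (MTT) assay. Percent viability was expressed relative to untreated cells.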

[2] = tested on: HepG2-A16-CD81; test: % inhibition of HepG2 viability (CellTiter-Glo); higher = more toxic; conditions: 5 µM;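 note: HepG2-A16-CD81 hepatoma cells plated as in the liver-stage assay but without sporozoites, with DMSO wells as negative and 25 µM puromycin as positive control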
[3] = tested on: Plasmodium falciparum NF54 stage IV/V gametocytes; test: % inhibition of gametocyte viability (PrestoBlue); higher = more inhibition; conditions: 48 h
Procedure, shortened: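 Stage IV/V NF54 gametocytes (2% gametocytaemia, 5% haematocrit, 100 µL/well) were exposed to compound at 1 or 5 µM. Incubation was 48 h at 37 °C, stationary and hypoxic, followed by 10 µL PrestoBlue for 2 h. Fluorescence at 612 nm was read on 70 µL of transferred supernatant. Percent inhibition of gametocyte viability was normalised to DMSO and kill controls from a single run.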

[4] = tested on: Plasmodium falciparum NF54 asexual blood stage; test: % inhibition of asexual blood stage proliferation (pLDH); higher = more inhibition; conditions: 72 h
Procedure, shortened: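 Plasmodium falciparum NF54 ring-stage cultures (1% haematocrit, 2% parasitaemia) were exposed to compound at 2 or 20 µM in 96-well plates. Incubation was 72 h at 37 °C under 4% CO2, 3% O2 and 93% N2. Survival was read colorimetrically at 620 nm with the parasite lactate dehydrogenase assay. Percent inhibition of asexual proliferation was normalised to DMSO and kill controls, and the screen was run on two separate occasions.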

[5] = tested on: Plasmodium falciparum NF54 stage IV/V gametocytes; test: % inhibition of gametocyte viability (ATP bioluminescence); higher = more inhibition; conditions: 24 h
Procedure, shortened: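 In 96-well plates, compound at 1 or 5 µM was added to 30,000 density-gradient-enriched stage IV/V NF54 gametocytes per well and incubated for 24 h at 37 °C. ATP readout used the Promega BacTiter Glo bioluminescence system. Percent inhibition of gametocyte viability comes from a single run, normalised to control wells.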

[6] = tested on: Plasmodium falciparum NF54 stage IV/V gametocytes; test: % inhibition of gametocyte viability (luciferase reporter); higher = more inhibition; conditions: 48 h
Procedure, shortened: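 Percent inhibition was normalised to controls from a single run. Stage IV/V gametocytes of the NF54-Pfs16-GFP-Luc line, at 2% gametocytaemia and 2% haematocrit, were exposed to compound at 1 or 5 µM for 48 h at 37 °C under stationary, hypoxic conditions. Luminescence was then read from 30 µL lysate mixed with 30 µL Promega luciferin substrate on a GloMax-Multi+ reader with 10 s integration.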

| SMILES | % viability of CHO cells ([1]; 2 µM) [%] | % viability of CHO cells ([1]; 20 µM) [%] | % inhibition of HepG2 viability [2] [%] | % inhibition of gametocyte viability ([3]; 1 µM) [%] | % inhibition of gametocyte viability ([3]; 5 µM) [%] | % inhibition of asexual blood stage proliferation ([4]; 2 µM) [%] | % inhibition of asexual blood stage proliferation ([4]; 20 µM) [%] | % inhibition of gametocyte viability ([5]; 1 µM) [%] | % inhibition of gametocyte viability ([5]; 5 µM) [%] | % inhibition of gametocyte viability ([6]; 1 µM) [%] | % inhibition of gametocyte viability ([6]; 5 µM) [%] |
| --- | --- | --- | --- | --- | --- | --- | --- | --- | --- | --- | --- |
| CCc1nc(N)nc(N)c1C#CC(C)c1cc(OC)cc(-c2ccncc2)c1 (stereo not given) | 89.5 | 52.5 | 20.8 | < 0 | 9.41 | 51.1 | 94 | < 0 | < 0 | < 0 | < 0 |
| C=CCc1cc(Cc2cnc(N)nc2N)cc(OC)c1O | 89.2 | 105 | 7.8 | 12.8 | 29.7 | 29.1 | 76.8 | < 0 | < 0 | < 0 | < 0 |
| CCCCCCCc1[nH]c2ccccc2c(=O)c1O | 96.8 | 107 | 24.8 | < 0 | < 0 | 22.4 | 83.6 | < 0 | < 0 | < 0 | < 0 |
| COc1ccc(C(C)(C)C)cc1NC(=O)C(=O)c1ccc(OCCN2CCOCC2)c2ccccc12 | 97.6 | 130 | 1.14 | 12.9 | 26.4 | 29.2 | 23.5 | < 0 | < 0 | 6.49 | < 0 |
| Oc1c(C(Nc2ccccn2)c2ccccc2)ccc2cccnc12 (stereo not given) | 115 | 68.7 | 10.2 | 49 | 26.9 | 71.8 | 88.8 | < 0 | 40.6 | 0.252 | 33.3 |
| CCc1c(OCC2CCC2)c2cc(F)ccc2[nH]c1=O | 78.6 | 52.7 | -2.38 | 14.3 | 2.83 | 26.9 | 36 | 7.14 | < 0 | < 0 | < 0 |
| Cc1cc(CCCOc2c(C)cc(-c3noc(C(F)(F)F)n3)cc2C)on1 | 103 | 125 | 7.06 | 6.7 | 35.6 | 44.6 | 65.2 | 4.65 | 5.28 | 10.6 | < 0 |
| N[C@H](CCC(=O)N[C@@H](Cc1c[nH]c2ccccc12)C(=O)O)C(=O)O | 116 | 57.6 | -8.85 | < 0 | 3.44 | 28.8 | 43.7 | 4.77 | < 0 | 6.42 | < 0 |
| COc1cc(NC(=O)CN2C(=O)NC(c3ccccc3)(c3ccccc3)C2=O)cc(OC)c1 | 91.4 | 102 | -3.2 | < 0 | 28.9 | -4.55 | 7.51 | < 0 | < 0 | < 0 | 8.59 |
| CCNC(=O)Nc1cc(-c2ccccc2)c(-c2cncc(C(=O)O)c2)cn1 | 109 | 94 | -1.59 | 19.7 | 30.2 | -11.2 | -0.305 | < 0 | < 0 | < 0 | < 0 |
| COc1cc(Cc2cnc(N)nc2N)c2c(c1OC)OC(C1CC1)C=C2 (stereo not given) | 103 | 67.7 | -4.44 | 36.3 | 6.68 | 13 | 34 | 1.06 | < 0 | 35.9 | 1.69 |
| O=C(c1ccc(F)cc1)N1CCN2C(=O)c3ccccc3C12c1ccccc1 (stereo not given) | 116 | 109 | -0.867 | 13.1 | 10.8 | 37.1 | 83.7 | < 0 | < 0 | < 0 | < 0 |
| Cc1ccc(S(=O)(=O)Nc2cccc3cccnc23)cc1 | 76 | -0.468 | -5.32 | 13.9 | < 0 | 55 | 103 | < 0 | 47.3 | < 0 | 5.04 |
| N[C@@H]1CN(c2c(F)cc3c(=O)c(C(=O)O)cn([C@@H]4C[C@@H]4F)c3c2Cl)CC12CC2 | 94.4 | 69.3 | -1.55 | < 0 | 10.3 | 36.2 | 99.6 | < 0 | < 0 | 0.138 | < 0 |
| C[C@H]1[C@@H](c2cccc(C(F)(F)F)c2)OC(=O)N1C(=O)NCc1cncc2ccccc12 | 93.8 | 118 | 12.1 | < 0 | 27.7 | -2.37 | 30.8 | < 0 | < 0 | < 0 | < 0 |
| COc1ccccc1NC(=O)c1ccccc1Sc1ccc([N+](=O)[O-])cc1 | 85.2 | 108 | -1.52 | 17.1 | 14.1 | -1.69 | 81 | 7.24 | 1.71 | 3.21 | 8.85 |
| NCc1ccc(S(N)(=O)=O)cc1 | 83.8 | 129 | 6.22 | 7.26 | 15.6 | 24 | 96.5 | < 0 | < 0 | < 0 | < 0 |
| CC[C@H]1OC(=O)[C@H](C)[C@@H](O[C@H]2C[C@@](C)(OC)[C@@H](O)[C@H](C)O2)[C@H](C)[C@@H](O[C@@H]2O[C@H](C)C[C@H](N(C)C)[C@H]2O)[C@](C)(O)C[C@@H](C)C(=O)[C@H](C)[C@@H](O)[C@]1(C)O | 90.8 | 55.1 | 3.5 | 21 | 21 | -1.14 | 14.1 | < 0 | < 0 | < 0 | < 0 |
| NC(=O)c1cnccn1 | 96 | 75.7 | -2.12 | 9.19 | 38.1 | 38.1 | 70.3 | < 0 | < 0 | < 0 | 14.8 |
| Cc1ccc(N2CCC(CCOc3ccc(S(C)(=O)=O)cc3)CC2)nn1 | 89.6 | 123 | 1.45 | 0.785 | < 0 | 9.69 | 64.6 | 1.5 | < 0 | 0.296 | < 0 |
